SMILES strings stand for the structures. Inconclusive results are not listed. Calls of active or inactive are those of the source. Unless noted, calls follow the shape of the full dose curve.

Experiment [1] concerns the target Cytochrome P450 2C19 (Homo sapiens) (UniProt P33261). The experiment can be described thus: qHTS Assay for Inhibitors and Substrates of Cytochrome P450 2C19 (AID 899; active = well fitted curve in the direction sought with a large enough effect; an effect the other way counts as inactive or inconclusive; also: potency is read from the fitted curve at half-maximal effect; nearly all actives have a fitted effect of over 60% in size). The method in brief:
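Luminescence readout of luciferin formed from 10uM Luciferin-H EGE (KM level) by 5 nM CYP2C19 in 50mM KPO4. 60 min NADPH-driven reaction at 37C after 10 min compound preincubation; data scaled to 57uM ketoconazole inhibition.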
(Quantitative high-throughput screening tests each substance at several concentrations.)

Experiment [2] is described as follows: qHTS Assay for Lipid Storage Modulators (AID 1519). As to activity change, negative = inhibition: % is scaled to controls: 0 for no effect and ±100 for the full control effect. The settings on record: Drosophila S3 cells, BODIPY lipid droplet/cell ratio, laser cytometry, cells loaded with oleic acid. The method in brief:
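Cells seeded at 5,000 per well were treated with compounds over a concentration series and loaded with oleic acid (400 uM, as added). Lipid droplet fluorescence (488 nm excitation, 500-530 nm channel) was read by laser-scanning cytometry and normalized to 20 uM Triacsin C.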

A short description of experiment [3]: qHTS profiling of the MIPE4 collection as inhibitors of Plasmodium falciparum (DD2) proliferation (AID 743345; call rule not given here). The settings on record: P. falciparum Dd2 in erythrocytes, SYBR Green DNA, 72 h; at 28.5 µM (top of the series) unless noted. In short, it runs like this:
(§1)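 Parasite DNA was quantified by SYBR Green I fluorescence (ex 485, em 535 nm) after overnight lysis in saponin/Triton buffer at room temperature. Cultures at 0.3% parasitemia and 2.5% hematocrit were first exposed to compound for 72 h at 37 C; signals were normalised to artemisinin (0.29 uM) and vehicle wells.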

Experiment [4] is described as follows: qHTS profiling of the MIPE4 collection as inhibitors of Plasmodium falciparum (DD2) proliferation (Rep 2) (AID 743346; call rule not given here). To be noted: P. falciparum Dd2 in erythrocytes, SYBR Green DNA, 72 h; at 28.5 µM (top of the series) unless noted. In short, it runs like this:
as §1

A short description of experiment [5]: qHTS for Inhibitors of the Functional Ribonucleoprotein Complex (vRNP) of Lassa (LASV) Arenavirus: LASV Primary Screen - GLuc reporter signal (AID 1347082; calls by dose curve; tested in HEK293 reporter line; also: % is scaled to controls: 0 for no effect and ±100 for the full control effect; nearly all actives have a fitted effect of over 60% in size).
Experiment [6] in a line: qHTS for Inhibitors of the Functional Ribonucleoprotein Complex (vRNP) of Lassa (LASV) Arenavirus: Viability assay - alamar blue signal for LASV Primary Screen (AID 1347083; calls by dose curve; tested in HEK293 reporter line; also: % is scaled to controls: 0 for no effect and ±100 for the full control effect; nearly all actives have a fitted effect of over 80% in size).
A short description of experiment [7]: qHTS for Inhibitors of the Functional Ribonucleoprotein Complex (vRNP) of Lymphocytic Choriomeningitis Arenaviruses (LCMV): Viability assay - alamar blue signal for LCMV Primary Screen (AID 1347085; calls by dose curve; tested in HEK293 reporter line; also: % is scaled to controls: 0 for no effect and ±100 for the full control effect; nearly all actives have a fitted effect of over 80% in size).
Experiment [8] deals with Nucleoprotein (Lymphocytic choriomeningitis virus (strain Armstrong)) (UniProt P09992). In words: qHTS for Inhibitors of the Functional Ribonucleoprotein Complex (vRNP) of Lymphocytic Choriomeningitis Arenaviruses (LCMV): LCMV Primary Screen - GLuc reporter signal (AID 1347086). Also: % is scaled to controls: 0 for no effect and ±100 for the full control effect; nearly all actives have a fitted effect of over 70% in size.
Experiment [9] is described as follows: Cytotoxicity counterscreen for inhibitors of SARS-CoV-2 cell entry (AID 1645845). Also: nearly all actives have a fitted effect of over 50% in size. The method in brief:
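ATP-content luminescence (ATPLite 1step, 15 min RT) read after 48 h compound exposure of Expi293F cells stably expressing human ACE2; normalized to cells-only wells and media-only wells.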

A short description of experiment [10]: Primary qHTS to identify inhibitors of SARS-CoV-2 cell entry (AID 1645846). Also: nearly all actives have a fitted effect of over 45% in size. To be noted: activity change, negative = inhibition: at 57.1 µM (top of the series) unless noted. In short, it runs like this:
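Entry measured by luciferase signal 48 h after adding SARS-CoV-2-S pseudotyped MLV particles to HEK293-ACE2 cells preincubated 1 h with compounds. Normalisation: bald particles and spike particles.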

Experiment [11] can be described thus: Validation screen for inhibitors of Lassa infection (AID 463096). As to activity change, negative = inhibition: % is scaled to controls: 0 for no effect and ±100 for the full control effect.
Experiment [12] is described as follows: Primary qHTS for Huh7 cytotoxicity: counterscreen for inhibitors of MERS-S pseudotyped particle cell entry (AID 1479147). To be noted: outcome: dose series up to 57.1 µM unless noted.
The nature of experiment [13]: Primary qHTS for Vero E6 cytotoxicity: counterscreen for inhibitors of SARS-S pseudo-typed particle cell entry (AID 1479150). To be noted: outcome: dose series up to 57.1 µM unless noted.
For experiment [14], the target named is Alpha-galactosidase (Coffea arabica) (UniProt Q42656). In words: Counterscreen for Glucocerebrosidase Inhibitors: qHTS Assay for Coffee Bean alpha-Galactosidase at pH 5.9 (AID 998; active = well fitted curve in the direction sought with a large enough effect; an effect the other way counts as inactive or inconclusive;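 also: plate controls were uninhibited enzyme for no effect and no-enzyme basal signal for full effect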). In short, it runs like this: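 Fluorogenic 4-MU substrate hydrolysis, 80 uM substrate and 2 nM coffee bean alpha-galactosidase, pH 5.9 citrate buffer, 20 min at room temperature, then NaOH/glycine stop. Titration 0.7 nM–77 uM, normalized to no-enzyme and enzyme controls, AC50 via Hill equation.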
For orientation: Counterscreens check selectivity or assay interference.

Experiment [15] can be described thus: Primary qHTS for inhibitors of MERS-S pseudo-typed particle cell entry (AID 1479149). Also: % is scaled to controls: 0 for no effect and ±100 for the full control effect; nearly all actives have a fitted effect of over 60% in size.

Nucleoprotein (Lymphocytic choriomeningitis virus (strain Armstrong)), sequence (P09992 whole entry, looked up): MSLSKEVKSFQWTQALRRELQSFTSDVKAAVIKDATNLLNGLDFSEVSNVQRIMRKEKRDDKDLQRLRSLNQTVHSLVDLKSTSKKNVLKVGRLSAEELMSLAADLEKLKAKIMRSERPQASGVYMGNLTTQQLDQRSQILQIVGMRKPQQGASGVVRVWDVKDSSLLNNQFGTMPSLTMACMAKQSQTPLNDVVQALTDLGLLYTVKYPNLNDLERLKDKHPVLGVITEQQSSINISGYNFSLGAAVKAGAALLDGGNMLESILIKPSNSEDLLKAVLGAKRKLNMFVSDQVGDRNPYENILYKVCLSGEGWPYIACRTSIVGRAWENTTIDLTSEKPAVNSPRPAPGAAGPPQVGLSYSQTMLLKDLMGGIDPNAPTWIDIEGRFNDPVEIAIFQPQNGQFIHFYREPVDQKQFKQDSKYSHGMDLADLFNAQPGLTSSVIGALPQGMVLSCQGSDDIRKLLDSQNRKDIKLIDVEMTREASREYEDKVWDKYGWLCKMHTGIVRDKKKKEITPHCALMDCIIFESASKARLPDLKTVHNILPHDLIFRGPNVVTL
Alpha-galactosidase (Coffea arabica), sequence (Q42656 whole entry, looked up): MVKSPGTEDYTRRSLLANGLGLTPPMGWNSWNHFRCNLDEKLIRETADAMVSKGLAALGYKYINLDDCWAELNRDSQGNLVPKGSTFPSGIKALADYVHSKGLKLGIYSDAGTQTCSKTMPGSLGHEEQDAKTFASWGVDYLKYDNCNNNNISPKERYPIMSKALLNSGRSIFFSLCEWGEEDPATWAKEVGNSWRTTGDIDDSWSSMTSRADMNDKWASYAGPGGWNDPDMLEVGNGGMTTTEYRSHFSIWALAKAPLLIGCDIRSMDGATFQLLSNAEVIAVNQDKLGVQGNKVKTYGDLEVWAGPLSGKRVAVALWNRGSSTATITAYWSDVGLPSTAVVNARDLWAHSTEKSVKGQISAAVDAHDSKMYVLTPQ
Cytochrome P450 2C19 (Homo sapiens), sequence (P33261 whole entry, looked up): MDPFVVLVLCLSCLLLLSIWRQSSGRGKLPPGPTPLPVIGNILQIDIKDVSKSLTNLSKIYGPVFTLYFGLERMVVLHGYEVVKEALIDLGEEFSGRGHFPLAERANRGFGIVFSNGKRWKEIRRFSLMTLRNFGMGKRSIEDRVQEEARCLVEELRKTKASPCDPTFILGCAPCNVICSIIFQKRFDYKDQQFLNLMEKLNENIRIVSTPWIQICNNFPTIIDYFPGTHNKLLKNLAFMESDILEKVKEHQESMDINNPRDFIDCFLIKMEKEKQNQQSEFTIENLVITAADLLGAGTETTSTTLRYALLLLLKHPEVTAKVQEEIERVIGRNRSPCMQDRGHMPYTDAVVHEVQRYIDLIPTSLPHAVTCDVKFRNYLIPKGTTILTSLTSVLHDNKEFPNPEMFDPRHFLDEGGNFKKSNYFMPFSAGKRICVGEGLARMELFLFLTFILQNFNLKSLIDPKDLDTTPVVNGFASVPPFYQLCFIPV

Consider `O=C1C[C@@H](c2ccc(O)cc2)Oc2cc(O)cc(O)c21`, for which the Potency in experiment [1] is 7.94 µM (active). Further, the activity change, negative = inhibition in experiment [2] (at 25.7 µM (top of the series)) was 0.577% (inactive). Further, the max response in [2] (measured here: cell count channel max response) is -18.3%; in [2] (measured here: lipid channel max response), -14.1%. Besides, the parasite growth remaining, % of DMSO control (lower = more inhibition) in experiment [3] was 72.2%. The molecule also showed a parasite growth, % of control (lower = inhibition) in experiment [4] of 56.8%. Besides, the Potency result in experiment [5], in experiment [6], in experiment [7], in experiment [8], in [9] and in [10] was “inactive” throughout.

As for `COc1ccc(CCN(C)CCCC(C#N)(c2ccc(OC)c(OC)c2)C(C)C)cc1OC` (configuration not stated), the result in experiment [11], in experiment [12] and in experiment [13] was inactive. Further, the Potency entry in experiment [5], in [6], in experiment [7], in experiment [8] and in [9] was “inactive” throughout.

For the molecule `NC(N)=NCc1cccc(I)c1`, the result in experiment [14], in experiment [12] and in [13] was inactive. Moreover, the Potency result in [11], in experiment [5], in experiment [6], in experiment [7], in experiment [8] and in experiment [15] was “inactive” in each case. Moreover, the Potency result in experiment [9] was “inactive”.

As for `CN(C/C=C/c1ccccc1)Cc1cccc2ccccc12`, the Potency entry in experiment [5], in experiment [6], in experiment [7], in experiment [8] and in experiment [9] was “inactive” in each case. The molecule was classed as inactive in [12] and in [13].

(Values after PubChem BioAssay (NCATS).)
